Laboratory results from PubChem BioAssay (Tox21).
Records with an inconclusive call do not appear. Entries that show only a call come without a potency. A number with no mark means an inactive call. The source made the active and inactive calls. The call rests on the fitted dose curve.

Target: Beta-2 adrenergic receptor (Homo sapiens) (UniProt P07550)
Experiment: Adrenergic beta2 receptor (ADRB2) small molecule agonists, cell-based qHTS assay (AID 1963593);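 on activation: CHO cells stably overexpressing human ADRB2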
How it was run: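 CHO cells stably over-expressing ADRB2 were plated overnight at 37C, then dosed with compounds plus a stimulation mix containing 100uM IBMX and 25uM Ro-20-1724 for 0.5hr at room temperature. cAMP was measured by HTRF competition, 1hr.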
Potency means the concentration at half of the fitted maximal effect.

Sequence of Beta-2 adrenergic receptor (Homo sapiens) (P07550 whole entry, looked up): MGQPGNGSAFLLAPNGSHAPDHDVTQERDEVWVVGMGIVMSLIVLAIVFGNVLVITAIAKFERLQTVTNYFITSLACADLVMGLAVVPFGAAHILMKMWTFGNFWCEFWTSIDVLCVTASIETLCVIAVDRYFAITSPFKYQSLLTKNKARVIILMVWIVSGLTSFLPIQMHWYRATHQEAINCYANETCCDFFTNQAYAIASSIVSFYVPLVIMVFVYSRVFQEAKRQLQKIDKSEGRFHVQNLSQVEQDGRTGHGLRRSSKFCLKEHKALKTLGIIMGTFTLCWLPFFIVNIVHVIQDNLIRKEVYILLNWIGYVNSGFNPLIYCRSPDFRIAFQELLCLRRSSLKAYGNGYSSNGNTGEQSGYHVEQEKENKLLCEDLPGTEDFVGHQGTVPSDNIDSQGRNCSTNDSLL

SMILES: O=C(NC(=O)c1c(F)cccc1F)Nc1cc(Cl)c(Oc2ncc(C(F)(F)F)cc2Cl)c(Cl)c1
- Potency: inactive

SMILES: C=CC(=O)OCC(COC(=O)C=C)(COC(=O)C=C)COC(=O)C=C
- Potency: 24300 nM (active)

SMILES: C#CC(O)(C=CCl)CC (stereo not drawn)
- Potency: inactive

SMILES: CC[C@H]1C[C@H]2[C@@H]3CCC4=CC(=O)CC[C@@H]4[C@H]3CC[C@]2(C)[C@H]1O
- Potency: inactive

SMILES: CCC1(c2ccccc2)C(=O)N=C(O)NC1=O (stereo not drawn)
- Potency: inactive

SMILES: CC(CC(C(N)=O)(c1ccccc1)c1ccccc1)N(C)C (stereo not drawn)
- Potency: inactive

SMILES: CCN(CC)C(=O)Cl
- Potency: inactive

SMILES: CC/C(=N\OC/C=C/Cl)C1=C(O)CC(C2CCOCC2)CC1=O (stereo not drawn)
- Potency: inactive

SMILES: N#C/C=C/c1ccccc1
- Potency: inactive

SMILES: SCc1ccco1
- Potency: inactive

SMILES: CCN(CC)c1c([N+](=O)[O-])cc(C(F)(F)F)c(N)c1[N+](=O)[O-]
- Potency: inactive

SMILES: O=C(Cl)c1ccc(Cl)cc1
- Potency: inactive

SMILES: CCCCCCCCCC(=O)O[C@H]1CC[C@H]2[C@@H]3CCC4=CC(=O)CC[C@@H]4[C@H]3CC[C@]12C
- Potency: inactive

SMILES: C[N+](C)(C)CCOC(=O)C(O)(c1ccccc1)c1ccccc1
- Potency: inactive

SMILES: O=C(N[C@H]1N=C(c2ccccc2F)c2cccc3c2N(CC3)C1=O)c1cc2ccccc2[nH]1
- Potency: inactive

SMILES: Oc1cccc(-c2ccccc2)c1
- Potency: inactive

SMILES: O=C(OC1CCCCC1)c1ccccc1C(=O)OC1CCCCC1
- Potency: inactive

SMILES: CNC(C)Cc1ccccc1OC (stereo not drawn)
- Potency: inactive

SMILES: O=C(Nc1ccc2[nH]ccc2c1)c1cc2cc(F)ccc2n1Cc1cccc(F)c1
- Potency: inactive

SMILES: CC1(C)[C@H](C=C(Cl)Cl)[C@@H]1C(=O)O[C@@H](C#N)c1cccc(Oc2ccccc2)c1
- Potency: inactive

SMILES: CC(Oc1cccc(Cl)c1)C(=O)O (stereo not drawn)
- Potency: inactive

SMILES: C=CC(=O)N(C)C
- Potency: inactive

SMILES: Cc1cccc2sc3nncn3c12
- Potency: inactive

SMILES: CSSC
- Potency: inactive

SMILES: CCCCc1ccc(O)cc1
- Potency: inactive

SMILES: FC(F)OC(F)(F)C(F)Cl (stereo not drawn)
- Potency: inactive

SMILES: CCCCC(=O)Cl
- Potency: inactive

SMILES: COP(N)(=S)Oc1ccccc1C(=O)OC(C)C (stereo not drawn)
- Potency: inactive

SMILES: COP(=O)(OC)O/C(=C\Cl)c1cc(Cl)c(Cl)cc1Cl
- Potency: inactive

SMILES: CCCSC(=O)N(CCC)CCC
- Potency: inactive

SMILES: CNCC(=O)c1ccc(O)c(O)c1
- Potency: 531 nM (active)

SMILES: COc1ccc([N+](=O)[O-])cc1O
- Potency: inactive

SMILES: N#CCCSCCC#N
- Potency: inactive

SMILES: Oc1ccccc1Br
- Potency: inactive

SMILES: N#C/C(N)=C(/N)C#N
- Potency: inactive

SMILES: COc1cc(OC)nc(NC(=O)NS(=O)(=O)c2ncccc2OCC(F)(F)F)n1
- Potency: inactive

SMILES: ClC=C(Cl)Cl
- Potency: inactive

SMILES: CC(C)(COCC1CO1)COCC1CO1 (stereo not drawn)
- Potency: inactive

SMILES: CCCN1CCC[C@@H]2Cc3[nH]ncc3C[C@H]21
- Potency: inactive

SMILES: Cn1cc(C2=C(c3cn(C4CCN(Cc5ccccn5)CC4)c4ccccc34)C(=O)NC2=O)c2ccccc21
- Potency: inactive

SMILES: O=C(O)COc1ccc(Cl)cc1
- Potency: inactive

SMILES: CC(C)NCC(O)c1ccccc1Cl (stereo not drawn)
- Potency: 668 nM (active)

SMILES: [Cl][Sb]([Cl])[Cl]
- Potency: inactive

SMILES: Clc1c(Cl)c(Cl)c(Cl)c(Cl)c1Cl
- activation: 15.9% [at 8.39 µM]

SMILES: OC(c1ccccc1)(c1ccccc1)C1CCNCC1
- Potency: inactive

SMILES: ClC(Cl)=C(Cl)Cl
- Potency: inactive

SMILES: CCC1COC(Cn2cncn2)(c2ccc(Cl)cc2Cl)O1 (stereo not drawn)
- Potency: inactive

SMILES: CN(C)[C@@H]1C(=O)C(C(N)=O)=C(O)[C@@]2(O)C(=O)C3=C(O)c4c(O)ccc(Cl)c4[C@@](C)(O)[C@H]3C[C@@H]12
- Potency: inactive
